# RGS8-Gao reg: modulates binding of RGS8 to human Galphao; response (percent of control binding), % at 10 µM; multiplexed bead flow cytometry; actives lie on both sides; hit rate 0.34% among 220,000; P09471; AID 1423; in the data active means response below about 60% or above about 140%; inactive means in between;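 further: Galphao activated as the GDP aluminium fluoride complex binding bead-coupled RGS8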
# Target sequence (P09471 whole entry, looked up): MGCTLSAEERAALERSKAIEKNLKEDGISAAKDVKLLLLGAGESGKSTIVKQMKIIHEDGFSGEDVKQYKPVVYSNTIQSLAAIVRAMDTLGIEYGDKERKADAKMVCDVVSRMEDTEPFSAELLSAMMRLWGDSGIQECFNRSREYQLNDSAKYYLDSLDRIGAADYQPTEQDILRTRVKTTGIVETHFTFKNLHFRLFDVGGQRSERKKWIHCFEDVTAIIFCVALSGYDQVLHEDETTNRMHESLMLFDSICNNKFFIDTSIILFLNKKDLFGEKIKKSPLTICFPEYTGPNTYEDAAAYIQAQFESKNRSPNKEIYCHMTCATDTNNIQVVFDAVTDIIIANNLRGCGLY
# RGS4-Gao reg: modulates binding of RGS4 to human Galphao; P09471; Multiplexed bead flow cytometry; actives lie on both sides; binding response (% of control), % at 10 µM; hit rate 0.33% among 220,000; in the data active means binding response below about 49% or above about 150%; inactive means in between;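 further: fluorescent Galphao activated with aluminum fluoride binding bead-coupled RGS4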
# Avidin bead fluor: avidin bead compound fluorescence profile; Avidin beads, compound fluorescence 488/530 nm, flow cytometry; stronger effect = higher value; fluorescence (KMESF) at 10 µM; hit rate 0.38% among 220,000; in the data active means fluorescence above about 47
# RGS7-Gao: regulators of human RGS7-Galphao interaction | binding response (% of control), % at 10 µM | Multiplexed bead flow cytometry, RGS7-Galphao binding; actives lie on both sides | hit rate 0.35% among 220,000 | P09471; in the data active means binding response below about 49% or above about 150%; inconclusive means no clear call, values can overlap the other calls; inactive means in between;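 further: fluorescent Galphao held in activated GDP-AlF4 state binding bead-coupled RGS7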
# GSH bead fluor: GSH bead compound fluorescence profile; GSH beads flow cytometry, compound fluorescence 488/530 nm; stronger effect = higher value; fluorescence (KMESF) at 10 µM; hit rate 0.25% among 190,000; in the data active means fluorescence above about 89;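 further: glutathione beads carrying GST-tagged Bcl family fusion proteins plus one bare bead set; values are compound well signal with DMSO vehicle wells as background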
# RGS16-Gao HTS: RGS16-Galphao interaction regulator (human); O15492+P09471; bead-based flow cytometry RGS16-Galphao binding, fluorescence; actives lie on both sides; binding response (% of control), % at 10 µM; hit rate 0.38% among 220,000; AID 1441;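 further: Galphao activated by GDP with aluminum fluoride before binding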
# Target sequence (O15492 whole entry, looked up): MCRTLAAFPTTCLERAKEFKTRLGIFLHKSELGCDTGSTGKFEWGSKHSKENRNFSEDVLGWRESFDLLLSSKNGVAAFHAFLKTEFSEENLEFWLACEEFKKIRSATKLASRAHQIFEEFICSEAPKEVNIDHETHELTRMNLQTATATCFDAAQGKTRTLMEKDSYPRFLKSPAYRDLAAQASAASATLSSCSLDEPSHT
# Target sequence (P09471 whole entry, looked up): as the sequence (P09471 whole entry, looked up) above
# RGS4-Gao HTS: regulators of human RGS4-Galphao interaction; RGS4–Galpha-o binding response, % at 10 µM; AID 1504; shares compounds with RGS16-Gao HTS; hit rate 99% among 1,600; multiplexed bead flow cytometry, RGS–Galpha-o binding;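 further: fluorescently labeled Galpha-o bound to GDP with aluminium fluoride binding biotinylated RGS beads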
# Avidin counter: interferes with biotinylated probe binding to avidin beads | shares compounds with RGS16-Gao HTS | streptavidin beads, fluorescein-biotin binding, flow cytometry | inhibition, % at 10 µM | 1,700 tested, under 10 active | AID 1783;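 active means inhibition above 50%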;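 further: median green fluorescence of gated singlet beads compared with DMSO control wells; 0% = DMSO wells and 100% = complete loss of bead fluorescence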
# RGS8-Gao single: confirmation of regulators of human RGS8-Galphao interaction; binding response (% of control), % at 10 µM; AID 1836; bead-based flow cytometry RGS8-Galphao binding, fluorescence; actives lie on both sides; hit rate 3% among 1,700; shares compounds with RGS16-Gao HTS; in the data active means binding response below about 72% or above about 130%; inactive means in between;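 further: Galphao activated as GDP AlF4 complex before binding bead RGS8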
# RGS7-Gao single: RGS7-Galphao interaction regulation, single point confirmation. shares compounds with RGS16-Gao HTS. bead-based flow cytometry RGS7-Galphao binding; actives lie on both sides. response (percent of control binding), % at 10 µM. hit rate 7.8% among 1,700. AID 1837; in the data active means response below about 75% or above about 130%; inactive means in between;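 further: fluorescent Galphao activated with GDP and aluminum fluoride binding bead-coupled RGS7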
# RGS16-Gao single: confirmation of regulators of human RGS16-Galphao interaction | shares compounds with RGS16-Gao HTS | hit rate 4% among 1,700 | AID 1838 | bead-based flow cytometry, RGS16-Galphao binding; actives lie on both sides | response (% of control binding), % at 10 µM; in the data active means response below about 74% or above about 130%; inactive means in between;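 further: Galphao activated as the GDP aluminium fluoride complex binding bead-coupled RGS16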
# RGS4-Gao single: RGS4-Galphao interaction regulation, single point confirmation; hit rate 4% among 1,700; shares compounds with RGS16-Gao HTS; AID 1840; binding response (% of control), % at 10 µM; RGS4-Galphao binding, multiplexed bead flow cytometry; actives lie on both sides; in the data active means binding response below about 74% or above about 130%; inactive means in between
# RGS19-Gao single: RGS19-Galphao interaction regulation, single point confirmation | shares compounds with RGS16-Gao HTS | bead-based flow cytometry RGS19-Galphao binding; actives lie on both sides | response (percent of control binding), % at 10 µM | hit rate 5% among 1,700 | AID 1841; in the data active means response below about 50% or above about 160%; inactive means in between;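 further: 100% = no compound control and 0% = blank background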
# The depositor's hits bear a star; i = inactive; ? = inconclusive; nt = no result given; [ ] = remark or other dose. Most compounds without a hit are left out; they make up all but 1.2% or so of the library. Unless noted, how the calls were made is not given here.
SMILES,RGS8-Gao reg,RGS4-Gao reg,Avidin bead fluor,RGS7-Gao,GSH bead fluor,RGS16-Gao HTS,RGS4-Gao HTS,Avidin counter,RGS8-Gao single,RGS7-Gao single,RGS16-Gao single,RGS4-Gao single,RGS19-Gao single
COc1ccc(/C=C/CN2CCCC(CO)(Cc3cccc(Cl)c3)C2)cc1 (stereo not given),100,99,12,97,13,100,nt,nt,nt,nt,nt,nt,nt
CCC(C)C(NC(=O)/C(=C\c1ccccc1)NC(=O)c1ccc(OC)cc1)C(=O)O (stereo not given),102,102,9,103,27,103,nt,nt,nt,nt,nt,nt,nt
CC(C)(C)c1cc(C(=O)O)n(Cc2ccc(Cl)cc2Cl)n1,98,94,7,?,nt,96,nt,nt,nt,nt,nt,nt,nt
Cn1c(=O)c2c(nc(N3CCc4ccccc4C3)n2Cc2ccccc2F)n(C)c1=O,102,100,31,100,11,102,nt,nt,nt,nt,nt,nt,nt
O=C(O)c1ccccc1Sc1ccccc1S(=O)(=O)NC1CCCCC1,7.1*,-11*,-2,?,nt,-4.7*,nt,1,94,90,95,95,106
C[C@@H](C(=O)N[C@@H](Cc1c[nH]c2ccccc12)C(=O)O)n1nnc2ccccc2c1=O,105,103,11,?,nt,107,nt,nt,nt,nt,nt,nt,nt
CC(=O)c1sc(-c2ccc(F)cc2)cc1NS(=O)(=O)c1ccccc1,1.8*,-36*,-3,?,nt,-20*,nt,-1,101,98,101,101,102
CC(/C=N/n1c(-c2ccco2)n[nH]c1=S)=C\c1ccco1,62,73,2,76,11,-3.8*,73*,-1,95,104,92,96,94
Cc1cc(NC(=O)CSc2nc(C(C)C)nc3sc(C)c(C)c23)no1,100,98,12,101,31,102,nt,nt,nt,nt,nt,nt,nt
CCOc1ccc(C(=O)N[C@H](C(=O)Nc2cccc(S(=O)(=O)N3CCCCC3)c2)C(C)C)cc1,80,90,4,88,7,4.6*,90*,1,103,100,98,102,93
CC(C)c1nc2oc3c(NCCO)ncnc3c2c2c1COC(C)(C)C2,98,93,9,?,nt,96,nt,nt,nt,nt,nt,nt,nt
CC(C)NS(=O)(=O)c1ccc(OCC(=O)Nc2ccc3c(c2)OCO3)cc1,39*,38*,6,31*,12,33,nt,-2,99,96,99,97,92
Nc1nnc(Cc2cccc(Br)c2)s1,108,106,10,?,nt,107,nt,nt,nt,nt,nt,nt,nt
Cc1ccc(NC(=O)c2ccc(F)cc2F)cc1NS(C)(=O)=O,103,99,7,?,nt,102,nt,nt,nt,nt,nt,nt,nt
Nc1nnc(SCC(=O)OCC(=O)NC23CC4CC(CC(C4)C2)C3)s1,13*,19*,-1,?,12,7.7*,nt,0,106,109,107,105,97
Cc1ccc(S(=O)(=O)C(F)(F)F)cc1NC(=O)c1cccnc1,122,108,30,108,21,181*[activator],108*,-2,101,100,100,103,98
COc1ccc(N(CC(=O)Nc2ccc(F)c(Cl)c2)S(=O)(=O)c2c(C)noc2C)cc1,101,98,11,100,10,102,nt,nt,nt,nt,nt,nt,nt
O=C(Nc1ccccc1NS(=O)(=O)c1ccc(F)cc1)C1CCC1,101,98,10,?,16,101,nt,nt,nt,nt,nt,nt,nt
Cc1cc(C)n(-c2nc3ccccc3c(=O)n2OCC(=O)Nc2c(C)cccc2C)n1,174*[activator],149,6,134,33,i,149*,4,127*[activator],276*[activator],210*[activator],210*[activator],246*[activator]
CCCN1C(=O)c2ccc(C(=O)Nc3cc(C)on3)cc2C1=O,102,100,9,99,17,102,nt,nt,nt,nt,nt,nt,nt
CCC(C)(C(=O)NC1CCCCC1)N(C(=O)Cc1cccs1)c1ccccc1 (stereo not given),97,99,6,98,23,89,nt,nt,nt,nt,nt,nt,nt
O=Cc1ccc(-c2ccc(Cl)cc2Cl)[nH]1,26*,26*,2,16*,16,15*,nt,2,109,108,112,106,97
CC(CCOC1=NS(=O)(=O)c2ccccc21)NC(=O)C(=O)Nc1ccccc1 (stereo not given),61,23*,0,?,nt,42,nt,2,131*[activator],556*[activator],286*[activator],466*[activator],211*[activator]
CC(C)(C)c1nnc(NC(=O)CS(=O)(=O)Cc2ccccc2)s1,57*,86,1,51,17,61,86*,-1,103,102,102,101,94
CCCCCOc1ccc(CSC(=N)N)cc1[N+](=O)[O-],65,42*,16,49*,9,43,nt,0,106,109,106,105,107
SMILES,RGS8-Gao reg,RGS4-Gao reg,Avidin bead fluor,RGS7-Gao,GSH bead fluor,RGS16-Gao HTS,RGS4-Gao HTS,Avidin counter,RGS8-Gao single,RGS7-Gao single,RGS16-Gao single,RGS4-Gao single,RGS19-Gao single
Cc1cccc(N2CCN(C(=O)Cn3sc4nc(C)cc(C)c4c3=O)CC2C)c1 (stereo not given),72,94,3,104,16,22*,94*,2,63*,121,12*,99,2.5*
CC(C)(C)C(=O)Nc1ccccc1C(=O)OCC(=O)c1ccc2c(c1)OCCO2,99,99,3,99,10,94,nt,nt,nt,nt,nt,nt,nt
Cc1noc(C)c1CCC(=O)N1CCCC(CCC(=O)NCc2ccccc2F)C1 (stereo not given),88,97,5,96,12,47,nt,nt,nt,nt,nt,nt,nt
CCN(CC)C1=CC2=CC(=C(C#N)C#N)CCC2CC1 (stereo not given),109,165*[activator],42,142,18,168,nt,3,103,167*[activator],125,130*[activator],363*[activator]
CCNC(=S)N(Cc1ccc(OC)cc1)C1CC(=O)N(c2ccc(OCC)cc2)C1=O (stereo not given),nt,nt,nt,nt,18,nt,nt,0,102,108,107,103,99
CC(/C=N/n1c(-c2ccc(C)cc2)n[nH]c1=S)=C\c1ccco1,99,96,11,105,17,105,nt,nt,nt,nt,nt,nt,nt
